Data from PubChem BioAssay (NCI).
Several values for one entry are separate records, joined by “and”; a condition that tells them apart may be missing. Equal entries are not always repeated. This is part of a sample that, as a whole, favours compounds with a hit. Of some 83,000 tested, about 20% had one in any assay.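 96-well plates, one dose, 48 hours. Percent growth reported; active if below 10.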 Activity calls are given as the source filed them.

Tests used:
Assay in all cases: NCI-60 one-dose screen, 48 h (100 = growth as untreated, 0 = no growth, -100 = all killed)
Details in all cases: 10 µM unless noted
DU-145 prostate = system: DU-145 prostate
K-562 leukemia = system: K-562 leukemia
MALME-3M melanoma = system: MALME-3M melanoma
MDA-MB-231 breast = system: MDA-MB-231 breast
RXF 393 renal = system: RXF 393 renal
SF-268 CNS = system: SF-268 CNS
SF-295 CNS = system: SF-295 CNS
SF-539 CNS = system: SF-539 CNS
UACC-257 melanoma = system: UACC-257 melanoma
M14 melanoma = system: M14 melanoma
HCT-15 colon = system: HCT-15 colon
HT29 colon = system: HT29 colon
U251 CNS = system: U251 CNS
PC-3 prostate = system: PC-3 prostate
SK-MEL-5 melanoma = system: SK-MEL-5 melanoma
UACC-62 melanoma = system: UACC-62 melanoma
LOX IMVI melanoma = system: LOX IMVI melanoma
SK-MEL-28 melanoma = system: SK-MEL-28 melanoma
SNB-75 CNS = system: SNB-75 CNS
SNB-19 CNS = system: SNB-19 CNS

Structure (SMILES) | growth (DU-145 prostate) | growth (K-562 leukemia) | growth (MALME-3M melanoma) | growth (MDA-MB-231 breast) | growth (RXF 393 renal) | growth (SF-268 CNS) | growth (SF-295 CNS) | growth (SF-539 CNS) | growth (UACC-257 melanoma) | growth (M14 melanoma) | growth (HCT-15 colon) | growth (HT29 colon) | growth (U251 CNS) | growth (PC-3 prostate) | growth (SK-MEL-5 melanoma) | growth (UACC-62 melanoma) | growth (LOX IMVI melanoma) | growth (SK-MEL-28 melanoma) | growth (SNB-75 CNS) | growth (SNB-19 CNS)
O=[N+]([O-])c1ccccc1N(S(=O)(=O)c1ccccc1)S(=O)(=O)c1ccccc1 | 118% (inactive) and 99.7% (inactive) | 93% (inactive) and 113% (inactive) | 120% (inactive) and 109% (inactive) | 112% (inactive) and 96.5% (inactive) | 119% (inactive) and 108% (inactive) | 96.3% (inactive) and 95.2% (inactive) | 108% (inactive) and 77.6% (inactive) | 117% (inactive) and 104% (inactive) | 85.7% (inactive) and 92.4% (inactive) | 128% (inactive) and 98.6% (inactive) | 105% (inactive) and 90.4% (inactive) | 109% (inactive) and 103% (inactive) | 91.5% (inactive) and 87.8% (inactive) | 80.3% (inactive) and 77.7% (inactive) | 110% (inactive) | 76.1% (inactive) and 66% (inactive) | 98.7% (inactive) and 84.7% (inactive) | 115% (inactive) and 111% (inactive) |  | 
N=C1N=C(N)CS1 | 115% (inactive) | 105% (inactive) | 114% (inactive) | 115% (inactive) | 99.4% (inactive) | 107% (inactive) | 96.5% (inactive) | 110% (inactive) | 106% (inactive) | 108% (inactive) |  | 105% (inactive) |  | 101% (inactive) | 98.4% (inactive) | 100% (inactive) | 107% (inactive) | 109% (inactive) | 92.1% (inactive) | 
COc1ccccc1NC(=O)OCC#CCOC(=O)Nc1ccccc1OC | 146% (inactive) and 96.5% (inactive) | 75% (inactive) and 57.3% (inactive) | 96.6% (inactive) | 102% (inactive) and 105% (inactive) | 102% (inactive) and 90.3% (inactive) | 116% (inactive) and 89.4% (inactive) | 105% (inactive) and 94% (inactive) | 99.9% (inactive) and 91.6% (inactive) | 100% (inactive) and 91.1% (inactive) | 106% (inactive) and 95.5% (inactive) | 114% (inactive) and 88.6% (inactive) |  | 97.4% (inactive) and 96.4% (inactive) | 102% (inactive) and 89.3% (inactive) | 94.2% (inactive) and 88.6% (inactive) | 83.7% (inactive) and 73.2% (inactive) | 96.9% (inactive) and 100% (inactive) | 106% (inactive) and 88.1% (inactive) | 92.9% (inactive) and 84.7% (inactive) | 104% (inactive) and 88.7% (inactive)
Clc1ccc(SSc2ccc(Cl)cc2)cc1 | 103% (inactive) and 109% (inactive) | 100% (inactive) | 95% (inactive) and 119% (inactive) | 107% (inactive) and 62.2% (inactive) | 96.1% (inactive) and 86% (inactive) | 94.4% (inactive) and 72.4% (inactive) | 103% (inactive) and 93.8% (inactive) | 99.5% (inactive) and 88.7% (inactive) | 91.5% (inactive) and 98.3% (inactive) |  | 98.8% (inactive) and 92.4% (inactive) | 98.1% (inactive) and 98.2% (inactive) | 93.4% (inactive) and 61% (inactive) | 87.3% (inactive) and 46.5% (inactive) | 105% (inactive) and 73.3% (inactive) | 96.9% (inactive) and 95.8% (inactive) | 97.6% (inactive) and 7.12% (active) | 96.9% (inactive) and 103% (inactive) | 74.4% (inactive) and 67% (inactive) | 93.7% (inactive) and 89.2% (inactive)
O=C(Nc1cccc(Cl)c1)c1cc2ccccc2cc1O | 22.1% (inactive) and 25.1% (inactive) | 25.8% (inactive) and 10.5% (inactive) | 2.77% (active) and -9.95% (active) | 27% (inactive) and -1.46% (active) | 18% (inactive) and 33% (inactive) | 21.2% (inactive) and 24.4% (inactive) | 13.5% (inactive) and 62.2% (inactive) | 28.4% (inactive) and 11.7% (inactive) | 5.37% (active) and -16.3% (active) |  | 16.3% (inactive) and 9.55% (active) | 104% (inactive) and 60.1% (inactive) | 13% (inactive) and 6.25% (active) | 1.88% (active) and -4.44% (active) | -14.7% (active) and -23.9% (active) | 13.8% (inactive) and 18.4% (inactive) | 25.3% (inactive) and 11% (inactive) | 35.7% (inactive) and 42% (inactive) | 45.7% (inactive) and 33.6% (inactive) | 13.2% (inactive)
CN(C)c1ccc2nc3ccc(=[N+](C)C)cc-3sc2c1 | 33.3% (inactive) and 39.8% (inactive) and 87.1% (inactive) | 27.4% (inactive) and 41.7% (inactive) and 43.5% (inactive) | -30.4% (active) and -12.7% (active) and 48.8% (inactive) | 8.14% (active) and 10% (active) and 33.4% (inactive) | 79.9% (inactive) and 65.7% (inactive) and 82.6% (inactive) | 27.7% (inactive) and 22.8% (inactive) and 26.2% (inactive) | 17.2% (inactive) and 17.6% (inactive) and 43% (inactive) | 28.4% (inactive) and 3.79% (active) and 15.5% (inactive) | -12.8% (active) and -22.4% (active) and 17.8% (inactive) | 2.78% (active) and 3.94% (active) and 15.5% (inactive) | 28.5% (inactive) and 36.7% (inactive) |  | 3.44% (active) and -10.6% (active) and 8.51% (active) | 13.7% (inactive) and 19.8% (inactive) and 32.8% (inactive) | -85.2% (active) and 5.71% (active) and 13.6% (inactive) | -19.7% (active) and 7.25% (active) and 56.5% (inactive) | 7.11% (active) and 5.63% (active) and 34.6% (inactive) | 20% (inactive) and 45.9% (inactive) and 75% (inactive) | 49.4% (inactive) and 90.2% (inactive) | 24.7% (inactive) and 23% (inactive) and 39.5% (inactive)
CC(C(=O)O)n1cc(C#N)c(=O)[nH]c1=O (centres undefined) | 124% (inactive) and 107% (inactive) | 104% (inactive) | 102% (inactive) and 116% (inactive) | 109% (inactive) and 103% (inactive) | 110% (inactive) and 115% (inactive) | 96.8% (inactive) and 99.7% (inactive) | 93.3% (inactive) and 102% (inactive) | 95.8% (inactive) and 102% (inactive) | 89% (inactive) and 108% (inactive) | 120% (inactive) and 107% (inactive) | 104% (inactive) and 102% (inactive) |  | 111% (inactive) and 107% (inactive) | 95.3% (inactive) | 105% (inactive) and 102% (inactive) | 103% (inactive) and 99.7% (inactive) | 110% (inactive) and 98.6% (inactive) | 110% (inactive) | 83.7% (inactive) and 76.9% (inactive) | 107% (inactive) and 101% (inactive)
CNc1ccc2nc3ccc(=[N+](C)C)cc-3sc2c1 | 42.4% (inactive) and 7.81% (active) | 8.78% (active) and 22.8% (inactive) | -28.2% (active) and -24.3% (active) | 4.03% (active) and -13.7% (active) | 58.3% (inactive) and 32.9% (inactive) | 5.13% (active) and 2.8% (active) | -7.68% (active) and 7.95% (active) | -6.95% (active) and -15.6% (active) | -22.2% (active) and -27.4% (active) | 3.79% (active) and -23.3% (active) | 17.2% (inactive) and 9.61% (active) |  | -48.5% (active) and -15.5% (active) | 1.57% (active) and 1.01% (active) | -97% (active) and -61.1% (active) | 4.52% (active) and -3.38% (active) | -57.5% (active) and -44.1% (active) | -31.3% (active) and 27.9% (inactive) | -53.5% (active) | 1.89% (active) and -5.26% (active)
